Data published in PubChem BioAssay AID1159580 (chemical genetic matrix, 2015).
Out of some 5,500 compounds screened, about 2,000 (36%) were called active. Roughly 18% stayed inconclusive and do not appear here. Cut-off read from the data, not from the text of the source: active = normalized growth mostly below about 0.91 (no sharp cut-off); inconclusive = no clear call, values can overlap the other calls; inactive = mostly above about 0.92. The list shows a part of the results.

Experiment: chemical genetic growth profiling, strain panel (AID 1159580);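 note: tested at 20 µM; growth read once vehicle control cultures reached saturation at 30 °C; 1 = growth at the plate median or of vehicle wells; lower values mean less growth of the strain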
Conditions: S. cerevisiae deletion strains, growth OD

Measured: normalized growth

O=C(O)CCC(=O)C(=O)O
inactive: locus YAL013W, strain DEP1, stronger effect = lower value 1.01 | locus YBR021W, strain FUR4, stronger effect = lower value 1.01 | locus YBR229C, strain ROT2, stronger effect = lower value 1.01 | locus YCL029C, strain bik1, stronger effect = lower value 1.03 | locus YDL035C, strain GPR1, stronger effect = lower value 1.03 | locus YDL074C, strain BRE1, stronger effect = lower value 1.05 | locus YDL101C, strain DUN1, stronger effect = lower value 1.02 | locus YDL185W, strain tfp1, stronger effect = lower value 1.03 | locus YDL192W, strain arf1, stronger effect = lower value 1.05 | locus YDR101C, strain arx1, stronger effect = lower value 1.05 | locus YDR162C, strain NBP2, stronger effect = lower value 1.02 | locus YDR318W, strain mcm21, stronger effect = lower value 1.01 | locus YDR388W, stronger effect = lower value 1.02 | locus YDR502C, strain sam2, stronger effect = lower value 1.03 | locus YEL061C, strain CIN8, stronger effect = lower value 1.01 | locus YER110C, stronger effect = lower value 1.03 | locus YER155C, strain BEM2, stronger effect = lower value 1 | locus YER167W, strain BCK2, stronger effect = lower value 1.01 | locus YGL078C, strain dbp3, stronger effect = lower value 1.02 | locus YGL086W, strain mad1, stronger effect = lower value 1 | locus YGL248W, strain PDE1, stronger effect = lower value 1.01 | locus YGR135W, strain pre9, stronger effect = lower value 0.987 | locus YGR229C, strain SMI1, stronger effect = lower value 1.03 | locus YGR252W, strain gcn5, stronger effect = lower value 0.942 | locus YHR030C, strain SLT2, stronger effect = lower value 1.01 | locus YHR079C, strain IRE1 (second series), stronger effect = lower value 1.03 | locus YHR094C, strain hxt1, stronger effect = lower value 1.01 | locus YHR129C, strain ARP1, stronger effect = lower value 1.02 | locus YHR200W, strain rpn10, stronger effect = lower value 1 | locus YIL066C, strain RNR3, stronger effect = lower value 1.01 | locus YIL073C, strain SPO22, stronger effect = lower value 1.07 | locus YIL125W, strain kgd1, stronger effect = lower value 1.02 | locus YIR030C, strain dcg1, stronger effect = lower value 1.03 | locus YJL095W, strain BCK1, stronger effect = lower value 1.02 | locus YJL134W, strain LCB3, stronger effect = lower value 1 | locus YJL168C, strain set2, stronger effect = lower value 1.01 | locus YJL187C, strain SWE1 (second series), stronger effect = lower value 1.02 | locus YJR043C, strain POL32, stronger effect = lower value 1.01 | locus YJR075W, strain HOC1, stronger effect = lower value 1 | locus YKL009W, strain mrt4, stronger effect = lower value 1.05 | locus YKL068W, stronger effect = lower value 1.01 | locus YKL085W, strain MDH1 (second series), stronger effect = lower value 1.01 | locus YKL085W, strain MDH1, stronger effect = lower value 1.01 | locus YKL190W, strain CNB1, stronger effect = lower value 1.01 | locus YKR001C, strain vps1, stronger effect = lower value 1.05 | locus YLR039C, strain RIC1, stronger effect = lower value 1.05 | locus YLR058C, strain SHM2, stronger effect = lower value 1.01 | locus YLR102C, strain apc9, stronger effect = lower value 1.01 | locus YLR262C, strain YPT6, stronger effect = lower value 1.05 | locus YLR268W, strain sec22, stronger effect = lower value 1.03 | locus YLR330W, strain CHS5, stronger effect = lower value 1.01 | locus YLR342W, strain FKS1 (second series), stronger effect = lower value 1.01 | locus YLR371W, strain rom2, stronger effect = lower value 1.01 | locus YLR418C, strain cdc73, stronger effect = lower value 1.02 | locus YML016C, strain PPZ1, stronger effect = lower value 1.01 | locus YML032C, strain rad52, stronger effect = lower value 0.995 | locus YML124C, strain tub3, stronger effect = lower value 1.02 | locus YMR078C, strain ctf18, stronger effect = lower value 1.03 | locus YMR223W, strain ubp8, stronger effect = lower value 1 | locus YMR307W, strain GAS1, stronger effect = lower value 1.05 | locus YNL067W, strain RPL9B, stronger effect = lower value 1.01 | locus YNL128W, strain TEP1, stronger effect = lower value 1.04 | locus YNL233W, strain BNI4, stronger effect = lower value 1.01 | locus YNL250W, strain rad50, stronger effect = lower value 1.03 | locus YNL271C, strain bni1, stronger effect = lower value 1.04 | locus YNL298W, strain CLA4, stronger effect = lower value 1.01 | locus YNL307C, strain MCK1, stronger effect = lower value 1.04 | locus YNR052C, strain pop2, stronger effect = lower value 1.02 | locus YOL012C, strain htz1 0.918 | locus YOL147C, strain pex11, stronger effect = lower value 1.02 | locus YOR061W, strain CKA2, stronger effect = lower value 1.01 | locus YOR069W, strain VPS5, stronger effect = lower value 1 | locus YOR136W, strain idh2, stronger effect = lower value 1.02 | locus YOR144C, strain elg1, stronger effect = lower value 1.02 | locus YOR184W, strain ser1, stronger effect = lower value 1.02 | locus YOR316C, strain cot1, stronger effect = lower value 1.02 | locus YPR119W, strain clb2, stronger effect = lower value 1.02 | locus YPR141C, strain kar3, stronger effect = lower value 1.02 | locus YPR163C, strain tif3, stronger effect = lower value 1.03 | locus YPR167C, strain met16, stronger effect = lower value 1.05 | strain wtn01, stronger effect = lower value 1.02
